# Screening results deposited in PubChem BioAssay by National Center for Advancing Translational Sciences (NCATS).
# A selection: hits, their analogues and other compounds. The true share with any hit is near 19%.
# TDP1 cell CPT – growth inhibition of DT40 Tdp1-/-;hTDP1 cells with camptothecin (screen for TDP1 inhibitors). chicken DT40 Tdp1-/-;hTDP1 cells + 20 nM CPT, ATP luminescence, 48 h. 420,000 compounds, 12% hits. AID 686979. Potency, µM (doses to about 46.2 µM), for inactives: top-dose activity change, negative = growth inhibition, actives largely listed as inhibitors; note: potency is the fitted concentration of half-maximal effect; nearly all actives have a fitted effect of over 55% in size
#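 Chicken DT40 Tdp1-/- cells complemented with human TDP1, 400 cells/well, exposed to compounds plus 20 nM camptothecin for at least 48 h at 37 C; viability read as ATP content by CellTiter-Glo luminescence.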
# TDP1 cell noCPT – qHTS for Inhibitors of human tyrosyl-DNA phosphodiesterase 1 (TDP1): qHTS in cells in absence of CPT | AID 686978, 2013 | 420,000 compounds, 15% hits | Potency, µM (highest dose often 46.2 µM), for the others: top-dose activity change, negative = growth inhibition, usual class: inhibitors | DT40 Tdp1-/- hTDP1 cells, no CPT, ATP luminescence, 48 h; note: potency is the fitted concentration of half-maximal effect; nearly all actives have a fitted effect of over 55% in size
#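 Compound effects on proliferation are scored in DT40 Tdp1-/-;hTDP1 cells in the absence of CPT. ATP levels (CellTiter-Glo luminescence) are recorded after a ≥48 hr, 37 °C incubation.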
# uPA generation – blocks generation of uPA at the cell surface | cell surface uPA generation assay, qHTS | AID 540303 | 330,000 compounds, 0.31% hits | Potency, µM (highest dose often 38.3 µM), inactives show top-dose activity change, negative = inhibition, actives largely listed as inhibitors; active = well fitted inhibition curve with a large enough effect; inconclusive = small, poorly fitted or top-dose-only effect; inactive = no such curve, though single readings can be large or run the other way; tested in mouse RAW 264.7 cells; note: potency is the fitted concentration of half-maximal effect; nearly all actives have a fitted effect of over 55% in size
# IL1B secr inh – inhibitors of inflammasome signaling (IL-1 beta secretion); THP-1 LPS/ATP IL-1B secretion, AlphaLISA, 16 h; active compounds read low; activity change, % at 57.5 µM; 360,000 compounds, 4.7% hits; in the data active = activity change below about -50%; inconclusive = mostly about -30% to -49%
#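 Secreted IL-1B measured by AlphaLISA bead assay after 16 h compound exposure of THP-1 cells; compounds (final up to 57.5 uM) added 1 h before LPS (250 ng/mL) and ATP (1.25 mM) stimulation; lower signal means less secretion.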
# HT1080NT lethal – kills 2HG-producing HT-1080-NT fibrosarcoma cells; HT-1080-NT fibrosarcoma viability, CellTiter-Glo ATP luminescence, 48 h; Potency, µM (series often up to 46.1 µM), for inactives: at the highest dose activity, negative = less viability, actives largely listed as cytotoxic; 360,000 compounds, 1.6% hits; AID 686970;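 note: NT is the 2HG producing partner of a matched IDH1 knockdown line; potency is the fitted concentration of half-maximal effect; 0% = DMSO-treated cells and -100% = media-only wells without cells; nearly all actives have a fitted effect of over 55% in size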
#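 Toxicity toward the 2HG-producing NT line was scored as %Activity, normalised to DMSO and no-cell wells, from CellTiter-Glo luminescence after 48 hours' treatment.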
# HT1080 IDH1KD tx – toxicity to HT-1080 IDH1 knockdown cells (counter line) | HT-1080 IDH1 knockdown viability, ATP luminescence, 48 h | Potency, µM (series often up to 46.1 µM), for the others: at the top dose activity, negative = toxicity, usual class: cytotoxic | 360,000 compounds, 2% hits;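 note: potency is the fitted concentration of half-maximal effect; 0% = DMSO wells and -100% = cell-free medium wells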
#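 After a 2 h attachment period, IDH1KD HT-1080 cells took pin-transferred compound for 48 h at 37 °C; ATP-based luminescence after 10 min room-temperature reagent incubation reported viability.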
# Numbers without * were called inactive; ? = inconclusive; nt = not tested or not shown. Unless noted, calls come from the whole dose curve; as a rule, active = well fitted curve in the direction sought with a large enough effect; inconclusive = small, poorly fitted or top-dose-only effect, or another doubt; inactive = no such curve, though single readings can be large; an effect the other way counts as inactive or inconclusive. Unless noted, % is set by controls: 0 for no effect and ±100 for the full control effect.
SMILES,TDP1 cell CPT,TDP1 cell noCPT,uPA generation,IL1B secr inh,HT1080NT lethal,HT1080 IDH1KD tx
COc1ccc(NC(=O)C2c3ccccc3OCC(=O)N2Cc2ccco2)cc1 (centres undefined),1.5%,-18.1%,nt,-8.9,-0.5%,3.0%
O=C(COc1ccccc1Cl)Nc1ccc(NC(=O)c2ccco2)cc1,-4.1%,4.4%,6.0%,-59.4*,9.5%,5.6%
C=CCNC(=O)Cn1c(=O)c2c(ncn2CCC(C)C)n(Cc2ccccc2)c1=O,2.1%,-27.8%,nt,-5.5,2.6%,1.7%
Cc1ccc(-c2cc(C(=O)NCc3cnn(C)c3C)c3cc(Br)ccc3n2)cc1,?,?,0.6%,133.5,?,?
CCCCCc1cc(=O)oc2c(C(CCN3CCCC(C)C3)c3cc(OC)c(OC)c(OC)c3)c(OC)cc(OC)c12 (centres undefined),?,29.1µM*,-9.1%,-59.9*,?,?
Cc1ccc(C)c(NC(=S)/C(=C(\[O-])c2ccc(Cl)s2)[n+]2ccccc2)c1,-17.7%,-13.9%,22.4%,42.5,-8.2%,0.2%
CCC(=O)N(C1=C(NC)C(=O)c2ccccc2C1=O)C(C)C,2.06µM*,1.64µM*,?,132.9,4.61µM*,9.2µM*
Cc1cc(C)c2nc(N(CCN(C)C)C(=O)c3ccc4ccccc4c3)sc2c1,16.4µM*,13µM*,-4.9%,0.0,?,?
Cc1cccc(N2CCN(C(=O)N3CCCCC3)CC2)c1C,26.0%,-21.7%,7.7%,-3.2,-8.3%,1.5%
CCOC(=O)C1=C(CS(=O)(=O)c2ccc(C)c(C)c2)NC(=O)NC1c1ccc(O)cc1 (centres undefined),-14.0%,-19.2%,2.2%,-2.3,2.1%,-4.0%
O=C(CSc1nnc2c(n1)[nH]c1ccccc12)Nc1cccc(S(=O)(=O)N2CCOCC2)c1,14.6µM*,?,-0.2%,0.0,-3.5%,-5.9%
Cc1ccc(NC(=O)CSc2nnc(-c3ccc([N+](=O)[O-])cc3)o2)c(C)c1,-19.7%,-20.5%,nt,nt,nt,nt
COc1ccc(Cl)cc1NS(=O)(=O)c1cc(-c2cc(C)no2)ccc1C,6.51µM*,7.31µM*,nt,nt,nt,nt
CCCCC(CC)COS(=O)(=O)O (centres undefined),6.0%,-15.9%,nt,nt,nt,nt
O=C(OCc1cc(=O)n2nc(C3CC3)sc2n1)c1cccc(NC(=O)c2ccccc2Cl)c1,20.6µM*,20.6µM*,nt,nt,nt,nt
Cc1ccc(C)c(OCC(=O)N2CCc3ccccc3C2)c1,-20.2%,-4.3%,-12.1%,-26.5,3.1%,1.8%
CCn1cc(/C=C(/C#N)S(=O)(=O)c2ccccc2)cn1,-15.3%,1.9%,nt,-13.4,-1.8%,-5.4%
CCN(c1ccccc1)S(=O)(=O)c1ccc(N2CCN(c3ccc(OC)cc3)CC2)nc1,11.6µM*,?,-1.5%,-10.1,0.7%,-1.2%
CCCOc1ccccc1OCC(=O)Nc1cc(Cl)ccc1-n1cncn1,?,?,5.7%,?,-7.5%,-17.4%
CO/N=C/c1ccc(Oc2ccc(C)cc2)c([N+](=O)[O-])c1,?,20.6µM*,-2.1%,-18.7,0.2%,-4.1%
O=C(CN1C(=O)CSc2ccc(S(=O)(=O)N3CCCCCC3)cc21)NCCc1ccccc1,?,23.1µM*,-1.1%,-6.4,-13.5%,-16.1%
O=c1[nH]c(=O)n2c(c1-c1ccccc1)OC(CBr)C2 (centres undefined),-7.6%,-16.9%,nt,3.8,3.1%,4.6%
CCOc1ccc(N2C(=O)/C(=C\c3ccc(O)c(OC)c3)S(=O)(=O)C2c2cccc([N+](=O)[O-])c2)cc1 (centres undefined),18.4µM*,?,-10.0%,-2.2,-0.6%,6.6%
CCCCCOc1ccc(NC(=O)C(=O)NCCCn2ccnc2)cc1,?,18.4µM*,-7.8%,21.8,-7.1%,-14.6%
COc1ccc(C)cc1NC(=O)C(Sc1nnnn1C)c1ccccc1 (centres undefined),-29.0%,-0.7%,6.4%,1.7,8.3%,1.8%
SMILES,TDP1 cell CPT,TDP1 cell noCPT,uPA generation,IL1B secr inh,HT1080NT lethal,HT1080 IDH1KD tx
COc1cc(Nc2ncc3c(n2)CCN(C(=O)Nc2ccc(C(C)C)cc2)C3)cc(OC)c1OC,?,11.6µM*,nt,-2.5,20.6µM*,18.4µM*
COc1ccc(C(=O)CSc2nc(C)cc(C)c2C(=O)Nc2ccccc2C)cc1,?,14.6µM*,nt,nt,nt,nt
Cc1ccc(Nc2cc(-n3nc(C)cc3C)ncn2)cc1,-21.2%,-28.4%,-2.8%,-24.4,-1.3%,-0.8%
CC(=NNC(=S)N(Cc1ccccn1)Cc1ccccn1)c1cnccn1,0.581µM*,0.82µM*,-5.4%,104.4,?,0.581µM*
COc1ccc(N2CCN(c3oc(/C=C/c4cccc(OC)c4)nc3C#N)CC2)cc1,-1.9%,10.2%,nt,nt,nt,nt
Cc1ccc2c(c1)c1c3n2CCN(CCC#N)C3CCC1 (centres undefined),?,-12.0%,nt,-0.2,4.3%,-0.4%
COc1ccc(NC(=O)CC2C(=O)N(C)C(=S)N2CCc2ccc(F)cc2)cc1 (centres undefined),?,?,6.6%,-64.1*,?,?
C=CCOC(=O)c1cn(CC)c2nc(C)ccc2c1=O,8.3%,-5.2%,-4.4%,-7.3,5.1%,11.9%
O=C(c1ccccc1)c1ccc(OCC(O)CN2CCN(S(=O)(=O)N3CCCCC3)CC2)cc1 (centres undefined),?,18.4µM*,nt,-13.3,-11.7%,?
COc1ccccc1C(=O)NC(=S)Nc1ccc(NC(=O)c2ccco2)cc1,-22.0%,?,16.6%,5.0,0.0%,-19.3%
O=C(c1ccco1)N1CCN(c2ccc(F)cc2)CC1,?,-26.0%,-2.0%,3.7,1.4%,-0.3%
Cc1ccc(NC(=O)CSc2nc3c(oc4ccccc43)c(=O)n2Cc2ccco2)cc1F,-12.2%,-29.4%,nt,nt,nt,nt
Cc1ccc(S(=O)(=O)SCCCSS(=O)(=O)c2ccc(C)cc2)cc1,18.4µM*,20.6µM*,2.4%,34.6,12.9%,1.5%
